Shown is part of a subset that was picked to be rich in hits.
FXIa single inh = blocks human coagulation factor XIa activity; P03951; purified human FXIa, fluorogenic AMC substrate cleavage; inhibition, % at 10 µM; 33,000 tested, 0.3% active; AID 687;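 active means inhibition above 40% in the primary screen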
Target sequence (P03951 19-387 limits assumed): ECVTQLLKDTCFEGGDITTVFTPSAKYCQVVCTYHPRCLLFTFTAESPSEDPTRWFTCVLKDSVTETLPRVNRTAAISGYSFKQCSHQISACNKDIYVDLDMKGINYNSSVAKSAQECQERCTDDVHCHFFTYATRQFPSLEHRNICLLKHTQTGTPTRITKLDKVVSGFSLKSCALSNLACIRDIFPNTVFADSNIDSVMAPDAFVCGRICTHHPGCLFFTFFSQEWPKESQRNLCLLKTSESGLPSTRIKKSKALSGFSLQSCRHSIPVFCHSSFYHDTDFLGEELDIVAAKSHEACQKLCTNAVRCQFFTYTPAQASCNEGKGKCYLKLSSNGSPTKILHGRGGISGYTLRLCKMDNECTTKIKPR
Target sequence (P03951 388-625 limits assumed): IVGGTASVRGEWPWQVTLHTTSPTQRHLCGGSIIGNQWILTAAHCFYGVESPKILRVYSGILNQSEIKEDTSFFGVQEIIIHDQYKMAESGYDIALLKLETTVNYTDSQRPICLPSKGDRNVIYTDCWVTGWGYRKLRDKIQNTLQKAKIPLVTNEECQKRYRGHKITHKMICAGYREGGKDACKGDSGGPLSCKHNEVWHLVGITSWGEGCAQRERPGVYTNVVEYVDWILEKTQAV
FXIIa inh = inhibitors of human coagulation factor XIIa | inhibition, % at 10 µM | AID 701 | P00748 | purified human FXIIa, AMC substrate fluorescence, 2 h | 33,000 tested, 0.2% active; in the data active means inhibition above about 30%
Large screens that a line does not name were inactive.

CCC1CC2CC(NC(C)=O)C1C2 (centres undefined)	FXIa single inh 47
CCOC(=O)N1CCN(Cc2nc3c(c(=O)n(C)c(=O)n3C)n2Cc2cccc3ccccc23)CC1	none
Cc1cc(OC(=O)c2ccco2)c2c(C)cc(=O)oc2c1	FXIa single inh 44, FXIIa inh 31
O=C(Oc1cccc2cccnc12)c1ccco1	none
CC(=O)Oc1cc(OC(C)=O)c2c(C)cc(=O)oc2c1	none
COCCn1c(-c2ccccc2)nc2oc3cc(OC)ccc3c(=O)c2c1=O	none
CC(=O)Oc1ccc2c(C)cc(=O)oc2c1	FXIIa inh 32
O=C(c1cccs1)N1CCN(S(=O)(=O)Cc2ccccc2)CC1	none
Cc1ccc(-c2n[nH]c(=O)c3ccccc23)cc1S(=O)(=O)NCCO	FXIIa inh 38
N#CCCn1cnc2c(=S)nc[nH]c21	none
COc1ccc(Cn2nnnc2C(c2ccccc2Cl)N2CCC(C(N)=O)CC2)cc1 (centres undefined)	FXIa single inh 45
COc1ccc(C(=O)N(Cc2ccccc2)Cc2cc3cc4c(cc3[nH]c2=O)OCCO4)cc1	none
O=C(c1ccc2c(c1)OCO2)N1CCN(c2ccc(F)cc2)CC1	FXIIa inh 33
CCN1C(=O)C(Cc2nc3ccccc3c(=O)n2C)c2ccccc21 (centres undefined)	none
CCCC1CCc2c(sc(N)c2C(N)=O)C1 (centres undefined)	FXIa single inh 52
COc1ccc2c(c1)CCc1c(C(=O)Nc3c(C)nn(Cc4ccccc4)c3C)noc1-2	none
O=S(=O)(Cc1ccccc1)N1CCC(c2nc(-c3cccs3)no2)CC1	FXIa single inh 46
O=C(C1CCC1)N(CCc1ccccc1)Cc1nc2ccccc2c(=O)[nH]1	FXIIa inh 34
Cc1ccc(-c2cc(-c3ccccc3)c3c(N)c(S(C)(=O)=O)sc3n2)cc1	FXIIa inh 51
COc1ccc2c(=O)cc(-c3ccccc3)n(C)c2c1	FXIa single inh 105
COc1ccc2c(c1)c1ccccc1n2C	none
CN(C)CCNCc1ccc(OC2CCCC2)cc1	none
CN1CCN(CC(O)COc2ccc(Cl)cc2)CC1 (centres undefined)	none
Cc1ccc(C(C)C)c(OCCN2C(=O)NC(C)(C)C2=O)c1	none
Cc1cc(=O)[nH]c(-n2[nH]c(C)cc2=O)n1	FXIa single inh 48
COC(=O)CSc1nnc(C)n1-c1ccc(C)cc1	none
COc1ccc(N2CCN(C(=O)CCCOc3cc(=O)n(C)c4ccccc34)CC2)cc1	none
Cc1cc(Cl)c(S(=O)(=O)NCc2ccccc2)cc1OCC(N)=O	none
O=C(Nc1cccnc1Cl)C1c2ccccc2Oc2ccccc21	none
CCc1cc2cc(C(=O)Nc3ccccc3F)sc2s1	none
CSC1=C(C#N)C(CC(C)C)C2=C(CCCC2=O)N1 (centres undefined)	none
Cc1ccc(C(=O)n2nc(-c3cccnc3)nc2N)cc1	FXIa single inh 42, FXIIa inh 92
Cc1ccc(-c2n[nH]c(=O)c3ccccc23)cc1S(=O)(=O)N(C)CCO	none
COc1ccc(OCC(=O)N/N=C2\CCc3ccccc32)cc1	none
Cc1ccc(S(=O)(=O)N2CCCC2C(=O)Nc2nc3c(s2)CCCC3)cc1 (centres undefined)	none
CN(CC(CC(=O)O)c1ccccc1)S(=O)(=O)c1ccc(Br)cc1 (centres undefined)	none
Cc1cc(C)c2c(N)c(S(=O)(=O)Cc3ccccc3)sc2n1	none
CCC(CC)c1nnc(NC(=O)C2COc3ccccc3O2)s1 (centres undefined)	none
CCc1nc(NCCN)c(C#N)c2c1CSC(C)(C)C2	none
COc1ccccc1OCC(=O)N1CC2(C)CC1CC(C)(C)C2 (centres undefined)	none
N#Cc1cc2c(nc1SCC(=O)Nc1sc3c(c1C#N)CCC3)CCC2	FXIa single inh 42
CN1CCN(C(=O)c2ccc3c(=O)n(Cc4ccco4)c(=S)[nH]c3c2)CC1	none
O=C(Nc1ccc(N2CCN(C(=O)c3ccccc3)CC2)cc1)c1ccc2c(c1)OCO2	none (no result: FXIIa inh)
N#Cc1cc2c(nc1SCC(=O)Nc1sc3c(c1C#N)CCC3)CCCCCC2	none
COc1ccccc1-c1nnc2sc(COc3ccccc3)nn12	none
CC1=C(C(=O)OC(C)C)C(c2coc3ccccc3c2=O)C2=C(CCCC2=O)N1 (centres undefined)	FXIa single inh 50
CCCC(=O)N(CCc1ccc(OC)cc1)Cc1nc2ccccc2c(=O)[nH]1	none
CCc1ccc(CC2S/C(=C(\C#N)C(C)=O)NC2=O)cc1 (centres undefined)	FXIa single inh 49
COc1cccc(C(=O)N(Cc2ccccc2)Cc2cc3cc4c(cc3[nH]c2=O)OCCO4)c1	FXIa single inh 47
COc1ccc2c(c1)CCc1c(C(=O)NCc3ccc(Cl)cc3)noc1-2	FXIIa inh 81
COC(=O)CSc1nnc(C)n1-c1cccc(OC)c1	FXIa single inh 43
O=C(CCNNC(=O)c1ccncc1)NCc1ccccc1	none
O=C(OCCN1C(=O)c2ccccc2C1=O)c1ccco1	none
CCN1CCN(C(=O)CN(CCc2ccccc2)S(C)(=O)=O)CC1	none
CCOC(=O)c1c(NS(C)(=O)=O)sc2c1CCC(C)C2 (centres undefined)	none
COc1ccc(-c2nc(N)n(C(C)=O)n2)cc1	none
O=C(NCCc1csc(-c2cccnc2)n1)c1cccc2ccccc12	none
CCCC(c1nnnn1Cc1ccco1)N1CCN(C(=O)c2ccco2)CC1 (centres undefined)	none
CC(=O)Nc1ccc(S(=O)(=O)Nc2nnc(C(C)C)s2)cc1	none
CCN(CC)C(=O)CN(c1ccc(Cl)cc1)S(=O)(=O)c1ccccc1	none
O=C(OCC(=O)N(C1CCCCC1)C1CCCCC1)c1ccco1	none
COC(=O)c1cccc(NC(=O)CN(c2ccc3c(c2)OCO3)S(C)(=O)=O)c1C	none
FC(F)(F)c1cnc(Oc2ccccc2-c2nnco2)c(Cl)c1	none
Cc1cccc(OCc2nc(C)cc(=O)[nH]2)c1	none
FC(F)(F)c1cnc(Oc2ccc(-c3nnco3)cc2)c(Cl)c1	FXIIa inh 31
O=C(Oc1ccc(Cl)c2cccnc12)c1ccco1	FXIIa inh 37
CCOC(=O)C1=C(C)NC2=C(C(=O)CC(C)(C)C2)C1c1coc2ccccc2c1=O (centres undefined)	none
O=C(NCCc1ccccc1)c1cnn2c(C(F)F)cc(C3CC3)nc12	none
Clc1ccccc1C(c1nnnn1Cc1ccco1)N1CCN(Cc2ccco2)CC1 (centres undefined)	none
CC(=O)Oc1cc2oc(=O)cc(C)c2cc1OC(C)=O	none
Cc1ccc2nc(NC(=O)c3ccc(Cn4cc(Cl)cn4)o3)sc2c1	none
CC1=CC(C)C2C(=O)N(O)C(=O)C2C1 (centres undefined)	none
CC1CCN(S(=O)(=O)c2cccc(S(=O)(=O)N3CCOCC3)c2)CC1	none
Cc1cc(C)n(CC(=O)n2c3ccccc3c3ccccc32)n1	none
NC(=O)C1CCN(C2CC(=O)N(Cc3cccs3)C2=O)CC1 (centres undefined)	none
COc1ccc(NC(=O)NC(C)c2ccncc2)cc1OC (centres undefined)	none
Cc1noc2ncnc(Sc3c(Cl)cccc3Cl)c12	none
CC(=O)N[C@H]1C[C@@H]1c1ccccc1	none
CCC(CO)NCc1ccc(OC2CCCC2)cc1 (centres undefined)	FXIa single inh 66
Cc1cc(NC(=O)c2cnc3ccccn3c2=O)no1	none
CCOc1ccc(C(=O)N[C@H](C(=O)O)C(C)C)cc1	none
CCOC(=O)c1ccc(CC2S/C(=C(\C#N)C(C)=O)NC2=O)cc1 (centres undefined)	none
CC(=O)NCCc1nc2ccccc2n1Cc1ccc(C)cc1	none
CCC(CC)C(=O)OCC(=O)NC12CC3CC(CC(C3)C1)C2	none

Screens (PubChem BioAssay)
